Data on 7 compounds can be found in PubChem BioAssay (NCI).

Test systems include NCI-H23 lung; NCI-H226 lung; NCI-H322M lung; HOP-62 NSCLC; NCI-H460 lung; HOP-92 NSCLC; NCI-H522 lung; A549/ATCC NSCLC; 786-0 renal; COLO 205 colon; DU-145 prostate; K-562 leukemia; MALME-3M melanoma; MDA-MB-231 breast; RXF 393 renal; SF-268 CNS; SF-295 CNS; SF-539 CNS; UACC-257 melanoma; M14 melanoma.
What all share (test): NCI-60 one-dose screen, 48 h (100 = growth as untreated, 0 = no growth, -100 = all killed)
Holding throughout (settings): 10 µM unless noted

The panel holds about 83,000 compounds, 20% with a hit somewhere; the sample as a whole holds those more often.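 Testing used 96-well plates and a 48-hour single-concentration exposure. Example: -40 means 40% of the starting cells died.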 A number with no mark means an inactive call. Activity calls are given as the source filed them. How the source made its calls: active means growth percent below 10; inactive means the rest.

Regarding `O=C(NCCNc1nccc(-c2c(-c3cccc(O)c3)nc3sccn23)n1)c1ccc(N2CCOCC2)c(C(F)(F)F)c1`, the growth in the assay with NCI-H23 lung was 85.4%; in the assay on NCI-H226 lung, 69.5%; in the assay with NCI-H322M lung, 102%; in the assay on HOP-62 NSCLC, 96.7%; with NCI-H460 lung it was 66.9%; in the assay on HOP-92 NSCLC, 38.9%. The growth in the assay with NCI-H522 lung is 74.4%; in the assay with A549/ATCC NSCLC, 64.1%; with 786-0 renal, 60.1%; in the assay with COLO 205 colon it was 43.4%; with DU-145 prostate, 94.9%; in the assay with K-562 leukemia, 63%. Also, the growth in the assay on MALME-3M melanoma is -4.27% (active); in the assay with MDA-MB-231 breast, 64.9%; in the assay with RXF 393 renal, 57.6%; in the assay with SF-268 CNS it was 79.1%; with SF-295 CNS, 67.5%; in the assay with SF-539 CNS it was 77.8%. Further, the growth was 15.8% in the assay on UACC-257 melanoma and 19.1% in the assay with M14 melanoma.

For the compound `Nc1ncnc2c1ccn2-c1cccc(NC(=O)c2cccc(C(F)(F)F)c2)c1`, the growth in the assay on NCI-H23 lung is 90.6%; in the assay on NCI-H226 lung, 70.2%; in the assay with NCI-H322M lung, 55.8%; in the assay on HOP-62 NSCLC it was 91.7%; with NCI-H460 lung, 45.8%; with HOP-92 NSCLC, -1.72% (active). For the same compound, the growth is 56.2% with NCI-H522 lung; 50.7% in the assay on A549/ATCC NSCLC; 101% with 786-0 renal; 75.7% with COLO 205 colon; 81.8% with DU-145 prostate; 59% in the assay on K-562 leukemia. The growth in the assay with MALME-3M melanoma is 98.4%; in the assay with MDA-MB-231 breast it was 58.4%; with RXF 393 renal, 58.5%; in the assay on SF-268 CNS, 67.5%; in the assay on SF-295 CNS, 36.4%; in the assay on SF-539 CNS, 64.4%. The growth in the assay with UACC-257 melanoma was 93.2%; with M14 melanoma it was 83.9%.

For the compound `CC(=O)c1ccc2c(c1)C1C=CCC1[C@H](c1cc3c(cc1Br)OCO3)N2` (stereo not given in full), the growth in the assay with NCI-H23 lung was 27.1%; in the assay on NCI-H226 lung, 22.1%; in the assay on NCI-H322M lung, 64.8%; in the assay with HOP-62 NSCLC, 32.1%; in the assay on NCI-H460 lung, 7.92% (active); in the assay with HOP-92 NSCLC it was 16%. Also, the growth is -10.7% (active) in the assay with NCI-H522 lung; 23.4% in the assay on A549/ATCC NSCLC; 10.9% in the assay on 786-0 renal; -14% (active) in the assay on COLO 205 colon; -17% (active) with DU-145 prostate; 4.19% (active) in the assay on K-562 leukemia. The growth is 49.7% in the assay with MALME-3M melanoma; 16.9% in the assay on MDA-MB-231 breast; -12.4% (active) in the assay on RXF 393 renal; 40.6% in the assay on SF-268 CNS; -36.7% (active) with SF-295 CNS; -12.1% (active) in the assay with SF-539 CNS. For the same compound, the values for the growth in the assay on UACC-257 melanoma and in the assay on M14 melanoma were 75% and -7.21% (active), respectively.

For the compound `CCN(CC)CCNC(=O)c1c(C)[nH]c(/C=C2\C(=O)Nc3cc(NC(=O)NC(=O)c4ccc(OC)cc4F)ccc32)c1C`, the growth in the assay on NCI-H23 lung is 103%; in the assay with NCI-H226 lung, 108%; in the assay on NCI-H322M lung, 105%; in the assay on HOP-62 NSCLC it was 109%; in the assay on NCI-H460 lung it was 83.7%; in the assay on HOP-92 NSCLC, 94.9%. Further, the growth is 104% in the assay on NCI-H522 lung; 85.3% in the assay on A549/ATCC NSCLC; -55.6% (active) in the assay on 786-0 renal; 94.7% with COLO 205 colon; 97.3% with DU-145 prostate; 10.9% in the assay with K-562 leukemia. For the same compound, the growth is 108% in the assay on MALME-3M melanoma; 77.8% in the assay with MDA-MB-231 breast; 66.4% in the assay with RXF 393 renal; 102% in the assay with SF-268 CNS; 117% in the assay on SF-295 CNS; 94.7% in the assay with SF-539 CNS. The growth in the assay on UACC-257 melanoma is 111%; in the assay on M14 melanoma it was 105%.

As for `S=c1ssnc1-c1ccccn1`, the growth in the assay on NCI-H23 lung was 44.5%; in the assay on NCI-H226 lung it was 61.4%; in the assay with NCI-H322M lung it was 66.5%; in the assay on HOP-62 NSCLC it was 47.7%; with NCI-H460 lung it was 6.05% (active); in the assay with HOP-92 NSCLC, -4.36% (active). Further, the growth in the assay with NCI-H522 lung is -29.3% (active); in the assay on A549/ATCC NSCLC it was 57.7%; in the assay on 786-0 renal it was 18.1%; with COLO 205 colon, 43%; with DU-145 prostate it was 41.6%; in the assay on K-562 leukemia, -35.5% (active). Besides, the growth is 52% in the assay on MALME-3M melanoma; 44.3% in the assay with MDA-MB-231 breast; -0.23% (active) in the assay on RXF 393 renal; 24.9% in the assay with SF-268 CNS; 40.4% with SF-295 CNS; 14.5% in the assay on SF-539 CNS. In addition, the growth was 93.3% in the assay on UACC-257 melanoma and 24.5% in the assay with M14 melanoma.

As to `COc1ccc(NC(=O)COCCOCCNC[C@@H]2C(=O)O[C@H]3[C@H]2CC/C(COC(=O)OC/C2=C/CC[C@@]4(C)O[C@H]4[C@H]4OC(=O)[C@@H](CN(C)C)[C@@H]4CC2)=C\CC[C@@]2(C)O[C@@H]32)c(O)c1C(N)=O`, the growth in the assay with NCI-H23 lung is 81.8%; with NCI-H226 lung it was 49.9%; in the assay on NCI-H322M lung, 102%; in the assay on HOP-62 NSCLC, 93.9%; in the assay with NCI-H460 lung, 96%; in the assay on HOP-92 NSCLC, -26.6% (active). In addition, the growth in the assay with NCI-H522 lung was -75.7% (active); in the assay with A549/ATCC NSCLC, 72.9%; with 786-0 renal, -26.1% (active); in the assay on COLO 205 colon, -27.9% (active); in the assay on DU-145 prostate, 57%; with K-562 leukemia, 5.46% (active). The growth was -21.1% (active) in the assay with MALME-3M melanoma; 21.8% with MDA-MB-231 breast; -40.5% (active) in the assay with RXF 393 renal; 91.5% with SF-268 CNS; 105% with SF-295 CNS; 46.4% with SF-539 CNS. In addition, the growth is 40.5% with UACC-257 melanoma and 53.9% with M14 melanoma.

With `c1ccc(OCC[P+](c2ccccc2)(c2ccccc2)c2ccccc2)cc1`, the growth with NCI-H23 lung was 7.98% (active); with NCI-H226 lung it was 38.5%; in the assay with NCI-H322M lung, 59.4%; in the assay on HOP-62 NSCLC, 26.8%; with NCI-H460 lung, 17.1%; with HOP-92 NSCLC, -5.38% (active). For the same compound, the growth with NCI-H522 lung was -9.67% (active); in the assay on A549/ATCC NSCLC it was 30.9%; in the assay on 786-0 renal, 53.2%; with COLO 205 colon, 2.02% (active); in the assay on DU-145 prostate it was 36.4%; in the assay on K-562 leukemia it was 17.5%. Besides, the growth is 15.5% in the assay with MALME-3M melanoma; 43.6% in the assay with MDA-MB-231 breast; 51% with RXF 393 renal; 20.9% in the assay with SF-268 CNS; 21.2% in the assay with SF-295 CNS; 32% in the assay with SF-539 CNS. The growth was -4.91% (active) with UACC-257 melanoma and 32.6% with M14 melanoma.
